Assay results taken from the supplement of paper PMC11577813, “Eurasian spruce bark beetle detects lanierone using a highly expressed specialist odorant receptor, present in several functional sensillum types” (BMC Biology, 2024).
± gives the standard deviation of the averaged measurements.

System: lanierone-responsive B-neuron OSN class (ItypOR36)
Experiment: net action potential response of lanierone B-neuron (blank-subtracted) (spikes/s (Hz)); higher = stronger excitation
Conditions: 10 µg on filter paper, neuron: B neuron (small spike amplitude)
Description: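 Single sensillum recordings from antennal olfactory sensilla of live adult Ips typographus. Each compound was 10 µg in paraffin oil, delivered as a 0.5 s puff. Net response = spikes in the first 0.5 s of response minus the 0.5 s pre-stimulus count, doubled to give Hz, with blank response subtracted. Values are for the small-spike lanierone-responsive B-neuron (putatively expressing ItypOR36), recorded in sensilla co-housing the A-neuron class; N = 1-4, averaged.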

[1] = co-localized A-neuron class: (4S)-cis-verbenol
[2] = co-localized A-neuron class: (5S,7S)-trans-conophthorin
[3] = co-localized A-neuron class: (+)-isopinocamphone
[4] = co-localized A-neuron class: (+)-trans-4-thujanol
[5] = co-localized A-neuron class: ipsdienol
[6] = co-localized A-neuron class: myrcene
[7] = co-localized A-neuron class: p-cymene

| SMILES | net action potential response [1] | net action potential response [2] | net action potential response [3] | net action potential response [4] | net action potential response [5] | net action potential response [6] | net action potential response [7] |
| --- | --- | --- | --- | --- | --- | --- | --- |
| O=Cc1ccccc1 [Benzaldehyde] | 0 ± 3.5 | 0.667 ± 1.1 | -2.67 ± 3.1 | -2.5 ± 10 | 2 ± 7.2 | -6 | 0 |
| C=CCc1ccc(OC)cc1 [Estragole] | 1.33 ± 7.6 | 0 ± 7.8 | 0 ± 2 | 0 ± 4.3 | 4 ± 5.3 | -8 | -2.67 ± 1.1 |
| Cc1ccccc1 [Toluene] | 2 ± 4 | -1 ± 5 | -4 | 1 ± 1.1 | -2 ± 3.5 | 0 | 0 |
